Measurements published in article PMC4336329 (PLoS ONE, 2015).
In all, about 310,000 compounds went through this assay and about 14,000 (4.5%) showed an effect of 50% or more. Effects have a minus sign here. Many of the other results were omitted from the sample, so strong results are more common in it than they were.

Each molecule was assayed against human ether-à-go-go-related gene (hERG) potassium channel (human, UniProt Q12809) (assay: primary screen, population patch clamp on CHO cells stably expressing hERG; higher = less effect of the substance).
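Also: peak tail current of the secondary pulse compared with the same well before compound.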

Sequence of human ether-à-go-go-related gene (hERG) potassium channel (Q12809 whole entry, looked up): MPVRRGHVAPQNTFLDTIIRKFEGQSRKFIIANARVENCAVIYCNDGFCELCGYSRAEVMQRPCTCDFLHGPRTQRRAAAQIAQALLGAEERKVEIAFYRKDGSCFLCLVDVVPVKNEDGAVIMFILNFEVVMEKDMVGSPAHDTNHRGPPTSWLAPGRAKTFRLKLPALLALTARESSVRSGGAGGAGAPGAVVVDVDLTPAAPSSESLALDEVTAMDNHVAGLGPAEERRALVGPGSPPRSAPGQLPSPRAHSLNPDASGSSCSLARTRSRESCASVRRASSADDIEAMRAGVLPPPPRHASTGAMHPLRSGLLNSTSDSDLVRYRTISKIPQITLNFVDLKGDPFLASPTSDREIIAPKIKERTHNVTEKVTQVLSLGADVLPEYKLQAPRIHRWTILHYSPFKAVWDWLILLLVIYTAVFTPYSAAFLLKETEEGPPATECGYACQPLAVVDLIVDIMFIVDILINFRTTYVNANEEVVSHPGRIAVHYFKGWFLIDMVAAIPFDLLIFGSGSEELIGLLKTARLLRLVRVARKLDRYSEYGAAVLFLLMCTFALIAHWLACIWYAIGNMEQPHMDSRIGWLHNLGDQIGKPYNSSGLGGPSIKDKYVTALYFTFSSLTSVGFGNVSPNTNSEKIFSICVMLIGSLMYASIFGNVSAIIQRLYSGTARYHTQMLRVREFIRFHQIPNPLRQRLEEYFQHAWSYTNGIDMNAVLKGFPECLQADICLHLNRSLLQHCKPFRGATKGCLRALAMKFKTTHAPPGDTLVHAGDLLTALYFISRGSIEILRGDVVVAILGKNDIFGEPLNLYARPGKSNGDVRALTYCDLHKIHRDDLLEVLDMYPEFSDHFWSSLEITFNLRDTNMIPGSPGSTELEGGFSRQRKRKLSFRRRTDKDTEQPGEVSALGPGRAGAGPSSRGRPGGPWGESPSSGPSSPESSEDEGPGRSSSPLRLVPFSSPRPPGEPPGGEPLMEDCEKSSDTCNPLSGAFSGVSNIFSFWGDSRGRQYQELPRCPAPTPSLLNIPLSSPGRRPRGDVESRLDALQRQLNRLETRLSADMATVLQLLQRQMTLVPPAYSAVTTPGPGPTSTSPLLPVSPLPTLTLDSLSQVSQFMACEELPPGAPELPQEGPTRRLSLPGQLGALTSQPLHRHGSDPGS

Compound | hERG current change (%, negative = inhibition) at 10uM [%]
Cc1cc(S(=O)(=O)Nc2ccc(N(C)C)cc2)c(C)s1 | 0.71
Cc1cc(C)nc(/N=C(\N)Nc2ccc(SC(F)F)cc2)n1 | -74.7
COc1ccc(S(=O)(=O)Cc2ccc(C(=O)N3CCN(c4ccccc4F)CC3)o2)cc1 | -52.8
O=C(Nc1ccccc1N1CCOCC1)C1CCCCN1S(=O)(=O)c1ccccc1 (stereo not shown) | -20.8
CCN(CC(=O)NCc1ccc(F)cc1)C(=O)c1ccc(C)o1 | 6.13
Cc1cc(C)cc(NC(=S)N2CCN(c3ccccn3)CC2)c1 | -1.07
CC(C)c1cc(CNC(=O)c2ccc(OC3CCN(Cc4ccccn4)CC3)cc2)on1 | -16.1
CCOC(=O)C1(CCc2ccccc2)CCN(C(=O)c2occc2C)CC1 | -63.3
COc1cccc(-c2nn3c(-c4ccccn4)nnc3s2)c1 | -28
Cc1ccc(C)c(-c2cc(C(=O)NC3CC3)c3ccccc3n2)c1 | -61.1
O=C(CCCc1nc2ccccc2s1)NCc1cccnc1 | 0.483
CC(C)CNC(=O)C1Nc2ccccc2C2C=CCC12 (stereo not shown) | -6.43
O=c1nc(N2CCOCC2)ccn1-c1nc(-c2ccccc2)oc1-c1ccccc1 | -9.71
CCOc1ccccc1C(=O)NCCC(=O)O | 8.38
CCC(C)NC(=O)C1CCN(S(=O)(=O)c2ccc(-n3cnnn3)cc2)CC1 (stereo not shown) | 3.26
O=C(CCN1CCOCC1)N1CCc2c([nH]c3ccccc23)C1c1cccc(Cl)c1 (stereo not shown) | -70.5
CCN(c1ccccc1)S(=O)(=O)c1cc(NC(=O)Nc2ccccc2C#N)ccc1Cl | -34.2
CSc1ccc(-c2sc(Nc3ccccc3)n[n+]2-c2ccc(F)cc2)cc1.[Cl-] | 1.55
COc1ccc(C2CC(c3cccs3)=NN2C(=O)COC(=O)C2CCCCC2)cc1OC (stereo not shown) | -18.1
O=C(CCNc1cc(Cl)cc(Cl)c1)c1ccco1 | -4.77
CCOC(=O)c1c(NC(=O)C(C)N2CCN(C(=O)c3ccco3)CC2)sc2c1CCCC2 (stereo not shown) | -56.1
CCOC(=O)c1c(C)nsc1NC(=O)C1CCCCC1 | 17.3
C/C(=N/NC(=O)c1ccc(Br)o1)c1cccc(NC(=O)c2ccc(C)o2)c1 | -67.6
Cc1c(Nc2c3ccccc3nc3ccccc23)c(=O)n(-c2ccccc2)n1C | -71
CCN(CC)c1ccc(NC(=O)CN2CCN(c3ccccc3F)CC2)cc1 | -5.61
Cn1nc(-c2ccc(N3CCOCC3)c(NS(=O)(=O)c3ccccc3)c2)c2ccccc2c1=O | -15.6
CCCN(CC(=O)Nc1ccccc1OC)C(=O)CCNC(=O)c1ccccc1OC | -2.16
COc1ccc(CN2CCC(CO)(CCOc3ccccc3)CC2)c(OC)c1C | -83.5

Compound | hERG current change (%, negative = inhibition) at 10uM [%]
CCC1(c2ccccc2)NC(=O)N(CC(=O)Nc2ccc(Cl)c(S(=O)(=O)N3CCCCC3)c2)C1=O (stereo not shown) | 12.4
O=C(O)C1=C[C@@H](c2ccc(C(F)(F)F)cc2)C[C@@H](OCc2ccc(CO)cc2)O1 | 16.7
COc1cccc(N2CCN(c3ccc4nnc(CCC(=O)Nc5ccccc5OC)n4n3)CC2)c1 | -62.6
CC1=C(C(=O)Nc2ccccn2)C(c2ccccc2)n2ncnc2N1 (stereo not shown) | 13.7
O=C(NCC(c1cccnc1)N1CCN(c2ccc(F)cc2)CC1)c1ccco1 (stereo not shown) | -47.7
Cc1c(C(=O)NCCSCc2cccc(C(F)(F)F)c2)cnn1-c1ccc(F)cc1 | -64.6
COc1ccc(S(=O)(=O)N2CCN(C(=O)c3ccc(C)o3)CC2)cc1 | -5.16
COCCCN(C(=O)CCOc1ccccc1C)c1c(N)n(Cc2ccccc2)c(=O)[nH]c1=O | -3.05
Cc1nnc(C)c2c(C)n(-c3ccc(Cl)c(N)c3)c(C)c12 | -45
N#CCC(=O)Nc1ccc(C(=O)OCC(=O)Nc2ccccc2-c2ccccc2)cc1 | 9.2
O=c1c2ccccc2nnn1COc1ccc(Cl)cc1Br | 22.2
COC(=O)c1ccccc1NC(=S)N(Cc1ccc2c(c1)OCO2)Cc1cc2cc(OC)ccc2[nH]c1=O | 8.29
COc1ccc(C)cc1S(=O)(=O)NCC(c1ccc2c(c1)OCO2)N1CCN(C)CC1 (stereo not shown) | -68.2
Cc1ccc(S(=O)(=O)n2[nH]c(=O)c(CCO)c2C)cc1 | 8.83
COc1cc(OC)c(NS(=O)(=O)c2cc(C(=O)OC(C)C(=O)NC3CC3)c(Cl)cc2Cl)cc1Cl (stereo not shown) | -37
CN1CCC(=O)N([C@H](CSc2ccc(Br)cc2)c2ccccc2)CC1 | -83.7
Cc1cccc(C(=O)NC2CC3CCCC(C2)N3Cc2ccccc2)c1 (stereo not shown) | -40.9
COc1c(C)cc(C(=O)C2CCCN(Cc3cccc(C)n3)C2)cc1C (stereo not shown) | -48.7
O=C(NNS(=O)(=O)c1ccccc1)C(O)(c1ccccc1)c1ccccc1 | 7.23
CCOC(=O)N1CCN(S(=O)(=O)c2ccc(C)c(C(=O)NC3CCCCC3)c2)CC1 | 1.42
O=C(CCl)Nc1nc(-c2ccco2)c(-c2ccco2)s1 | -10.1
Cc1oc(-c2cccs2)nc1CN1CC[C@@](O)(c2ccccc2)[C@H]2CCCC[C@@H]21 | 11.8
O=C(NCc1cccnc1)/C(=C/c1ccc(-c2cccc(Cl)c2)o1)S(=O)(=O)c1ccccc1 | -26.2
N=c1c2c3c(sc2ncn1N)CCCCC3 | -12.6
CCc1ccccc1NC(=O)COC(=O)c1c(C)nsc1NC | -2.87
Cc1nn(-c2ccccc2)c(Cl)c1C(=O)N1CCN(c2ncnc3c2cnn3-c2ccccc2)CC1 | -29.1
O=[N+]([O-])c1ccc(S(=O)(=O)NCC(c2cccnc2)N2CCc3ccccc3C2)cc1 (stereo not shown) | -35.6
